About 8,600 (12%) of roughly 69,000 compounds showed an effect of 50% or more. The list comes from a sample in which strong results are over-represented; it also holds similar structures and randomly drawn compounds.

In this assay the test system is Plasmodium berghei. The experiment in a line: Screen against P. berghei liver stage (PbLuc), transformed with Luciferase, at 10uM. It is filed as functional, HepG2. Conditions: tested at 10 uM.
In the case of `CN(C)c1ccc(C(=O)N2CCC(c3n[nH]c(C4CC4)n3)CC2)cc1`, the INHIBITION is listed as 2.97%.

`c1ccc(Cn2cc3c(n2)C(CNCC2CCOCC2)OCC3)nc1` (centres undefined): the INHIBITION turned out to be -7.7%.

With `c1coc(CNCC2Cn3nncc3CO2)c1` (centres undefined), the INHIBITION came to 62.9%.

In the case of `Cc1cnn(CC(C)NCc2nc(-c3ccco3)no2)c1` (centres undefined), the INHIBITION was 53.5%.

Turning to `Cn1cccc1C(=O)N1CCC2(CCCN2Cc2ccccc2)CC1`, the INHIBITION was 45.3%.

With `COc1ccc(S(=O)(=O)C2CCN(C(=O)c3cc(C)cs3)CC2)cc1`, the INHIBITION was determined as 65.2%.

Regarding `COc1ccc(-c2cc(CN)ccc2F)c(OC)c1OC`, the INHIBITION was 30.9%.

Take `CN1CCC(N[C@@H]2CO[C@H](CNC(=O)c3cccs3)[C@H]2O)CC1`: the INHIBITION is listed as 17.4%.

On to `COc1ccc(N2CCC(N(C)C(=O)C(C)SC)CC2)cc1` (centres undefined), for which the INHIBITION was 60.4%.

Regarding `CCN(C)C(=O)Nc1cc(F)c(OC)cc1F`, the INHIBITION is 14.9%.

On to `CN1CCN(c2nc(O)c3c(-c4ccccn4)ccnc3n2)CC1`, for which the INHIBITION was -33.2%.

Turning to `CCC(=O)NC(c1ccc(C)cc1)c1cccc(S(C)(=O)=O)c1` (centres undefined), the INHIBITION is recorded as 34.7%.

As to `CCc1cc(NC(=O)C2CCCN(C(=O)c3ccncc3)C2)[nH]n1` (centres undefined), the INHIBITION is listed as 8.86%.

Take `CC(=O)NCCNc1nc(C2CCCC2)nc2c1cnn2C`: the INHIBITION is listed as 5.23%.

Regarding `CC(C)CC(=O)Nc1cccc(CNCc2cccs2)c1`, the INHIBITION is given as 52.1%.

In the case of `CCOCCN1CCN(c2ccc(CN(C)C)cn2)CC1`, the INHIBITION is reported as 7.24%.

On to `COc1ccc(CN(C)C(=O)NC(C)c2nncn2C)cc1F` (centres undefined), for which the INHIBITION was -24.7%.

As to `COc1ccc(C)c(NC(=O)NCc2ncnn2C)c1`, the INHIBITION is 51.1%.

Take `N#Cc1cccc(OCc2ccoc2C(=O)N2CCCCCC2)c1`: the INHIBITION turned out to be 5.91%.

Take `CCS(=O)(=O)N1CCOCC2(CCN(c3ccccn3)C2)C1` (centres undefined): the INHIBITION is on record as 11.4%.

In the case of `CN1CCNCC(Cc2cnc3ccccc3c2)C1` (centres undefined), the INHIBITION is 52.7%.

For `Cn1ccnc1C1(O)CCN(C(=O)CCc2ccccc2)CC1`, the INHIBITION is reported as 27.465%.

As to `CSCC(=O)N1CCOC(c2nc(C)n[nH]2)C1` (centres undefined), the INHIBITION is 36.8%.

For `CNc1ccc(Cl)cc1C(=O)N1CCC(Cn2cc(CN)nn2)CC1`, the INHIBITION is reported as 21.2%.

Take `N#Cc1cccc(CN2C(=O)c3ccccc3CS2(=O)=O)c1`: the INHIBITION was found to be -0.85%.

As for `CN1CCN(CCc2ncnn2-c2ccc3c(c2)OCO3)CC1`, the INHIBITION was 89.9%.

For `Cc1cccc(OCCN2CCN(Cc3noc(C)n3)CC2)c1`, the INHIBITION was found to be 30.6%.

As to `Cc1cccc(CN2CCc3c(COCC(=O)N(C)C)nn(C)c3C2)n1`, the INHIBITION was determined as 76.2%.

`O=C(c1ccc(F)cc1)N1CCC2(CCN(Cc3ccccn3)C2=O)C1` (centres undefined): the INHIBITION is given as 2.79%.

Take `COCC1CN(C(=O)Cc2ccccn2)Cc2ncnn2C1` (centres undefined): the INHIBITION is on record as 64.9%.

Consider `Cc1cc(N2CCC(n3cc(CCCO)nn3)CC2)ccn1`, for which the INHIBITION came out at 41%.

For the compound `CO[C@@H]1CN(c2ccccc2)S(=O)(=O)[C@@]12CCN(S(C)(=O)=O)C2`, the INHIBITION was determined as 39.6%.

For `O=C(c1ccncc1)N1CCCC1c1cccc(Br)c1` (centres undefined), the INHIBITION is 15.1%.

Turning to `CC(Cn1cccn1)NCc1nc(-c2ccco2)no1` (centres undefined), the INHIBITION is on record as 12.7%.

As for `Clc1ccc2cccnc2c1CNC1CCc2ncnn2C1` (centres undefined), the INHIBITION is recorded as -92.9%.

Turning to `Cc1ccc(-c2ccsc2C(=O)NC2CCS(=O)(=O)C2)cc1` (centres undefined), the INHIBITION was -63.5%.

Turning to `CCCC(=O)NC1CCc2c(ccc(=O)n2Cc2csc(C)n2)C1` (centres undefined), the INHIBITION stood at 17.6%.

For `O=C(c1cnc(O)c(Cl)c1)N1CCCC(c2nccs2)C1` (centres undefined), the INHIBITION was 26.9%.

On to `CC(C)Cn1cc2nc(N3CCC(O)CC3)[nH]cc-2c1=O`, for which the INHIBITION came to 66.5%.

Regarding `COCCN1CCCC2(CCN(c3nc(C)nc4ccsc34)C2)C1=O` (centres undefined), the INHIBITION came out at 41.8%.

On to `COc1cccc2c1OCC(NCc1cnn(-c3ccccc3)c1)C2` (centres undefined), for which the INHIBITION came to 62.8%.

For the compound `CCCc1cc(N2CCCC2Cn2cc(C)cn2)n2ncnc2n1` (centres undefined), the INHIBITION stood at -60.9%.

With `Cc1ncc(CN(C)C(=O)Nc2ccc(CN3CCOC3=O)cc2)s1`, the INHIBITION came to 22.5%.

On to `Cc1cc(CCC(=O)N2CCCC2)nc(C2CCCN2)n1` (centres undefined), for which the INHIBITION is recorded as 24.8%.

As to `Nc1c(C(=O)C2CCCN(C(=O)C3CC3)C2)cnn1-c1ccc(F)cc1` (centres undefined), the INHIBITION is recorded as 38.9%.

With `CCc1nc(C2CCCN2C(=O)c2ccc3c(c2)nc(C)n3C)no1` (centres undefined), the INHIBITION worked out at -8.3%.

In the case of `CCN1CCCN(S(=O)(=O)c2cnc3onc(C)c3c2)CC1`, the INHIBITION is listed as 15.5%.

Regarding `CCN1CC2(CCC1=O)CCN(Cc1cccc(C#N)c1)CC2`, the INHIBITION was 33.4%.

`CCOCCn1nc(C2CCNCC2)n(Cc2ccccc2)c1=O`: the INHIBITION is reported as 8.51%.

For the compound `CCc1ncc(CNCc2cccnc2N(C)C)cn1`, the INHIBITION was found to be -0.29%.

As to `CNc1cc(C2CN(Cc3csc(C)n3)CCO2)nc(C)n1` (centres undefined), the INHIBITION stood at 41.2%.

In the case of `CCC1CCC(NCCN2CCOCC2)CC1` (centres undefined), the INHIBITION is reported as 49.4%.

For `Cc1nn(C)cc1C1CC(=O)Nc2c1cnn2C(C)C` (centres undefined), the INHIBITION worked out at 48.4%.

On to `Cc1ncccc1O[C@H]1CCN(C(=O)c2cccs2)CC[C@@H]1O`, for which the INHIBITION was 23.3%.

As to `CCC(C)N(Cc1cnc(NCC(=O)O)nc1)Cc1ccsc1` (centres undefined), the INHIBITION is listed as 41.3%.

For the compound `CCC(C)(C)C(=O)Nc1ccc2ccn(CC(=O)NC)c2c1`, the INHIBITION is recorded as -3.47%.

Take `CC(C)c1nnc2ccc(N3CCC(C(=O)Nc4nccs4)CC3)nn12`: the INHIBITION stood at 79.8%.

`COc1cc(C(=O)NCC2CCCO2)nc2c(C)cc(F)cc12` (centres undefined): the INHIBITION stood at -14.8%.

On to `CCN(CC)S(=O)(=O)c1cccc(C(=O)N(C)Cc2ccsc2)c1`, for which the INHIBITION was -61.4%.

These data come from ChEMBL document CHEMBL4513216, “Probing the Open Global Health Chemical Diversity Library for Multistage-Active Starting Points for Next-Generation Antimalarials” (ACS Infect Dis, 2020).
